Screening results (PubChem BioAssay)
Peg3 promoter: reduces Peg3 promoter-driven luciferase expression in HeLa; HeLa PEG-Prom luciferase reporter, luminescence, overnight; inhibition, % at 20 µM; actives 1.7% (n = 360,000);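 active = inhibition of at least 50% at 20 µM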
KKLEB cytotox: reduces viability of KKLEB cystic fibrosis airway cells. KKLEB CF airway cells viability, ATPlite luminescence, overnight; hits give low values; cells stimulated with P. aeruginosa culture filtrate. activity change (cytotoxicity), % at 5 µM. actives 0.36% (n = 360,000). AID 602141;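 active = corrected activity change at or below -50% at 5 µM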
HIF-2a inh: HIF-2a inhibition. inhibition, % at 18.8 µM. 786-0 RCC cells HIF-2a reporter, luciferase luminescence, overnight. actives 0.72% (n = 360,000);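 active = inhibition of the luminescence signal of 40% or more relative to plate controls, in a single-dose primary screen at 18.75 µM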
TWEAK-Fn14 inh: TWEAK-Fn14 signaling inhibition; inhibition, % at 10 µM; TWEAK-stimulated Fn14 reporter cells, luciferase luminescence, 8 h; actives 2% (n = 360,000); in the data active = inhibition above about 50%
TROY signal inh: inhibitors of TROY-dependent NF-kB signaling. Q293 LMP1-TROYcd NF-kB luciferase reporter, 4 h. inhibition, % at 10 µM. actives 0.98% (n = 360,000). AID 1347056;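 active = compounds whose plate-normalised and pattern-corrected inhibition of the luciferase reporter signal at the single screening dose is 50% or more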
CF NFkB inh: blocks PAF-induced NF-kB reporter in cystic fibrosis cells; KKLEB NF-kB-GFP reporter, GFP fluorescence overnight; inhibition, % at 5 µM; actives 0.86% (n = 360,000);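 active = at least 50% inhibition at 5 µM, scaled per plate between neutral and stimulator controls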;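 also: PAF is a Pseudomonas aeruginosa culture filtrate used as stimulus; plate controls were PAF-stimulated DMSO wells for no effect and unstimulated DMSO wells for full effect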
CF NFkB inh conf: confirmation of cystic fibrosis induced NF-kB inhibitors; shares compounds with CF NFkB inh; KKLEB CF airway cells, PAF-induced NF-kB-GFP fluorescence, overnight; inhibition, % at 5 µM; actives 64% (n = 1,300); AID 602472; in the data active = inhibition above about 40%;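 also: stimulus PAF is a Pseudomonas aeruginosa filtrate and not platelet activating factor; plate controls were DMSO wells with stimulus for no effect and unstimulated DMSO wells for full effect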
An asterisk follows results filed as active; x = not tested or not shown; ! = not confirmed by another sample. A selection: hits, their analogues and other compounds. The true share with any hit is near 4%.

SMILES	Peg3 promoter	KKLEB cytotox	HIF-2a inh	TWEAK-Fn14 inh	TROY signal inh	CF NFkB inh	CF NFkB inh conf
Cn1cccc1-c1cc(C(=O)N/N=C/c2ccccc2Cl)[nH]n1	-273	-14	-303	5	-16	0	x
CC(NC(=O)c1ccc([N+](=O)[O-])o1)C1CC2CCC1C2 (configuration not stated)	41	-9	7	18	-10	62*	25
Clc1cccc(Cl)c1/C=C/c1nc2ccccc2[nH]1	-190	-36	-240	3	-40	-16	x
COc1cc(CN2CCC(C(=O)NC(c3ccc(-c4ccccc4)cc3)c3cnccn3)CC2)cc(OC)c1 (configuration not stated)	20	11	-17	-1	2	-38	x
CN(C)c1ccc(C(C(=O)NC2CCCCC2)N(Cc2ccco2)C(=O)c2snc(C(N)=O)c2N)cc1 (configuration not stated)	41	-44	-14	28	-2	88*	79*
CCC(=O)OC1(C(=O)CCl)[C@@H](C)C[C@H]2[C@@H]3CCC4=CC(=O)C=C[C@]4(C)[C@@]3(F)[C@@H](O)C[C@@]21C (some centres not stated)	5	-7	26	4	17	76*	18
O=[N+]([O-])c1ccc(Oc2ccc(Oc3ccc(C(F)(F)F)cn3)cc2)nc1	11	-1	-18	-15	-3	-17	x
COc1ccc([C@H]2CC(=O)C=C(c3ccc(F)cc3OCc3ccccc3)C2)cc1OC	46	-2	21	38	20	12	x
CCCCCCc1cc2cc(S(=O)(=O)c3ccc(F)cc3)c(=O)oc2cc1O	43	-36	5	22	51*	51*	78*
Cc1[nH]nc2nc(SCC(=O)NCCC3=CCCCC3)n(-c3ccc(Br)cc3)c(=N)c12	47	-34	-12	-7	18	63*	60*
O=[N+]([O-])c1cc(S(=O)(=O)N2CCCC2)ccc1OCCOc1ccccc1	14	-22	-19	-14	1	50*	15
COc1cccc(NC(=O)Nc2nnc(CC(=O)NCc3ccccc3)s2)c1	8	-2	12	29	7	61*	80*
O=S(=O)(c1ccc2c(c1)CCCC2)N1CCNCC1	-9	-5	14	18	4	6	x
CCN(CC(=O)Nc1ccc2c(c1)OCCO2)C(=O)/C=C/c1cc(Br)ccc1OC	11	-3	5	13	-2	-11	x
O=C(CCCN1C(=O)/C(=C\c2cccs2)SC1=S)Nc1cccnc1	17	8	24	3	-11	-1	x
CCN(CC)Cc1ccccc1CNC(=O)c1cccc(S(=O)(=O)Nc2ccc3c(c2)OCO3)c1	-18	-18	-24	-20	-20	29	x
Cc1cc2nc(NC(=O)C3(C)CCN(C)C3)[nH]c2cc1C (configuration not stated)	-15	3	-27	-27	11	-2	x
CCOc1ccccc1C(=O)NCC(=O)N1CCN(Cc2ccc3c(c2)OCO3)CC1	0	-14	0	-22	25	74*	31
Cc1ccc(C(=O)Nc2cccc(C(F)(F)F)c2)cc1NC(=O)c1nccnc1N	10	-44	12	-85	-12	59*!	78*
O=C(NNC(=O)c1ccc(-n2cncn2)c([N+](=O)[O-])c1)c1ccc(Cl)cc1	-23	6	-15	-9	-40	-5	x
Cc1cc(N2C(=O)C(O)=C(C(=O)c3ccc(C)o3)C2c2cccc(Oc3ccccc3)c2)no1 (configuration not stated)	15	6	4	-8	6	51*	64*
Cc1cnc(NC(=O)CCCc2nc3ccccc3s2)s1	98*	16	-42	-1	-12	84*	89*
COc1ccc(C(=O)CSc2nnc(CNc3ccc(C)cc3C)o2)cc1	-3	0	-8	2	-16	21	x
C=C1C(=O)O[C@@]23[C@H]1CC[C@@H](C)[C@@H]2CC[C@@]1(C)O[C@@H]31	-102	4	19	48	4	54*	71*
COc1cc2c(Cc3ccccc3)cncc2cc1O	10	3	13	43	24	53*	66*
SMILES	Peg3 promoter	KKLEB cytotox	HIF-2a inh	TWEAK-Fn14 inh	TROY signal inh	CF NFkB inh	CF NFkB inh conf
CC(C)CC1NC(=O)c2cccnc2-n2c1nc1ccccc1c2=O (configuration not stated)	12	2	4	18	-9	5	x
CC(C)CCN(C(=O)CCSc1ccc(F)cc1)c1c(N)n(Cc2ccccc2)c(=O)[nH]c1=O	-6	2	4	-6	-1	10	x
COc1cccc(-c2cc3nc(NCc4ccccc4F)n(C)c(=O)c3s2)c1	-60	0	-94	-1	0	14	x
COc1ccc(-c2ccccc2[C@H]2[C@@H]3C=CC[C@@H](C)[C@@H]3C(=O)N2Cc2ccccc2)cc1	33	-26	6	-5	8	60*	50*
Cc1ccc2c(c1)C(=O)C(=O)N2Cc1ccc(Cl)cc1	-24	-12	-5	-10	-7	54*	33
O=c1c2ccccc2nnn1CSc1ncnc2ccccc12	16	-36	-3	17	-17	66*	41*
COc1ccc(CCNC(=O)c2c(O)c3c([nH]c2=O)CCCC3)cc1	11	-36	12	5	-26	51*	36
CCN(CC)C(=O)CSc1n[nH]c(=O)n1CCc1ccccc1	15	-2	13	7	2	5	x
C=C1C(=O)[C@]23C[C@H]1CCC2[C@]1(C)C(=O)CC[C@@](C)(C(=O)O)C1C[C@@H]3O (some centres not stated)	61*	-13	13	72*	20	71*	86*
COCc1cc(=O)[nH]c(SCCS(=O)(=O)c2ccc(Cl)cc2Cl)n1	46	-43	12	55*	13	100*	-15
Cc1nn(-c2nccs2)c2c1C(=O)CC(C)(C)C2Br (configuration not stated)	50	2	9	20	14	51*	61*
Cc1cccc(N2CCN(C(=O)CCC(=O)N3CC(C)Oc4ccccc43)CC2)c1C (configuration not stated)	-7	-2	-1	21	28	-13	x
COc1ccc(-c2cc(=O)oc3c(C)c(OC(=O)c4cccs4)ccc23)cc1	31	12	7	38	21	72*	96*
CC(C)c1ccc(S(=O)(=O)Nc2ccc3c(c2)OCO3)cc1	-1	-11	-5	10	26	24	x
O=C(Nc1ccc(F)cc1F)c1cncc(Br)c1	-12	-1	-2	10	-11	15	x
CC(C)CC1C(=O)N(Cc2cn(Cc3ccco3)nn2)CCS(=O)(=O)N1Cc1ccc(-c2ccc(Cl)cc2)cc1 (configuration not stated)	42	-23	-5	6	0	65*	41*
